Screening data deposited in PubChem BioAssay by National Center for Advancing Translational Sciences (NCATS).
Rows were chosen to be rich in hits. Some 21% of all compounds tested hit in one or more screens of this group.
ClpP mod = qHTS Assay for Activators of ClpP; ATP-dependent Clp protease proteolytic subunit (Bacillus subtilis (strain 168)), P80244; purified B. subtilis ClpP, FRET peptide cleavage, 20 min; Potency, µM (titrated, usually from 57.5 µM), inactives show top-dose activity change, negative = active; 340,000 tested, 1.9% active; AID 651965, 2013; active means well fitted falling curve with a large enough effect; inconclusive means small, poorly fitted or top-dose-only effect; inactive means no such curve, though single readings can be large or run the other way; further: potency means the concentration at half of the fitted maximal effect; the source files actives as falling curves though it sought activators and does not explain the sign; nearly all actives have a fitted effect of over 65% in size
Target sequence (P80244 whole entry, looked up): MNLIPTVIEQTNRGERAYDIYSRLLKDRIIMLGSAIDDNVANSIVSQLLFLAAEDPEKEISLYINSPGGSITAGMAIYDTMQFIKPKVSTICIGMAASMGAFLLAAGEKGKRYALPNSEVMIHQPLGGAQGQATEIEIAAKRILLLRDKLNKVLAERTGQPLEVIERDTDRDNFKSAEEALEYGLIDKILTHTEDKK
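FRET quenching reversal measured ClpP activation: 10 microg/mL B. subtilis ClpP at pH 8 with the FRET-FV decapeptide, read at 430 nm after 320 nm excitation. The 20-min minus 0-min signal was scaled between DMSO/no-enzyme wells and ADEP (5.8 microM final).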
DT40 TDP1 CPT = qHTS for Inhibitors of human tyrosyl-DNA phosphodiesterase 1 (TDP1): qHTS in cells in presence of CPT; chicken DT40 Tdp1-/-;hTDP1 cells + 20 nM CPT, ATP luminescence, 48 h; Potency, µM (doses to about 46.2 µM), for inactives: at the top dose activity change, negative = growth inhibition, usual class: inhibitors; 420,000 tested, 12% active; AID 686979, 2013; further: potency means the concentration at half of the fitted maximal effect; on the % scale 0 is the no-effect control and ±100 the full control effect; nearly all actives have a fitted effect of over 55% in size
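Chicken DT40 Tdp1-/- cells complemented with human TDP1, 400 cells/well, exposed to compounds plus 20 nM camptothecin for at least 48 h at 37 C; viability read as ATP content by CellTiter-Glo luminescence.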
D3 antag = qHTS of D3 Dopamine Receptor Antagonist: qHTS. max response, negative = inhibition, %. D3R cells, DiscoveRx beta-arrestin luminescence, antagonist mode; active compounds read low. D(3) dopamine receptor (Homo sapiens), P35462. 360,000 tested, 2.5% active; in the data active means max response below about -50%; inconclusive means no clear call, values can overlap the other calls; further: on the % scale 0 is the no-effect control and ±100 the full control effect
Target sequence (P35462 whole entry, looked up): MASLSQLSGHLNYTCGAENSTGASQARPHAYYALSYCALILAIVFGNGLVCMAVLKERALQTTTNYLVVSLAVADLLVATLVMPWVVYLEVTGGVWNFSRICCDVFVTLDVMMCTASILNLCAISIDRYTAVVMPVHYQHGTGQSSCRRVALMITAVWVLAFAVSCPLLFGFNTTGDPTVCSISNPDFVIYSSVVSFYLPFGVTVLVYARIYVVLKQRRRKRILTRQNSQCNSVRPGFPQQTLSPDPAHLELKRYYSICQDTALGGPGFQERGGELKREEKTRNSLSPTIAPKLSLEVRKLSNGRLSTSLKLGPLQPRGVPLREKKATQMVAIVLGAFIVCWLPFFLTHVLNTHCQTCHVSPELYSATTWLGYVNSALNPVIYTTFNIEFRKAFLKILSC
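Cells expressing the human receptor were seeded at 1500 cells/well, incubated overnight at 37 degrees C in 5% CO2, then exposed to library compounds with dopamine controls for 90 minutes at 37 degrees C before luminescent detection.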
IL1B secr inh = qHTS for Inhibitors of Inflammasome Signaling: IL-1-beta AlphaLISA Primary Screen; THP-1 LPS/ATP IL-1B secretion, AlphaLISA, 16 h; active compounds read low; activity change, % at 57.5 µM; 360,000 tested, 4.7% active; in the data active means activity change below about -50%; inconclusive means mostly about -30% to -49%; further: on the % scale 0 is the no-effect control and ±100 the full control effect
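THP-1 cells pretreated 1 hr with compounds (up to 57.5 uM final), then stimulated with LPS (250 ng/mL final) plus ATP (1.25 mM final); secreted IL-1B measured by AlphaLISA after 16 hr, decreased signal indicating inhibition.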
D3 ag = qHTS of D3 Dopamine Receptor Agonist: qHTS. max activation, %. D(3) dopamine receptor (Homo sapiens), P35462. 410,000 tested, 0.58% active. D3R DiscoveRx beta-arrestin cells, luminescence, 90 min; in the data active means max activation above about 30%; further: 0% is about no effect
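Agonist-mode cell screen: cells plated at 1500/well and incubated overnight at 37 °C, then exposed to library compounds for 90 min at 37 °C. Detection reagent was added for 30–60 min at room temperature, and luminescence was read.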
TDP1 cell noCPT = qHTS for Inhibitors of human tyrosyl-DNA phosphodiesterase 1 (TDP1): qHTS in cells in absence of CPT; Potency, µM (titrated, usually from 46.2 µM), for the others: top-dose activity change, negative = growth inhibition, usual class: inhibitors; 420,000 tested, 15% active; DT40 Tdp1-/- hTDP1 cells, no CPT, ATP luminescence, 48 h; further: potency means the concentration at half of the fitted maximal effect; on the % scale 0 is the no-effect control and ±100 the full control effect; nearly all actives have a fitted effect of over 55% in size
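Compound effects on proliferation are scored in DT40 Tdp1-/-;hTDP1 cells in the absence of CPT. ATP levels (CellTiter-Glo luminescence) are recorded after a ≥48 hr, 37 °C incubation.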
* = called active by the depositor; ? = inconclusive; / = not tested or not shown. Unless noted, the call rests on the fitted dose curve; in most records, active means well fitted inhibition curve with a large enough effect; inconclusive means small, poorly fitted or top-dose-only effect; inactive means flat fitted curve, though single readings scatter.

SMILES | ClpP mod | DT40 TDP1 CPT | D3 antag | IL1B secr inh | D3 ag | TDP1 cell noCPT
COc1ccc(CNCc2ccccc2)cc1COc1ccc(NC(C)=O)cc1 | 0% | 8.9µM* | / | / | / | 10µM*
CCNc1c([N+](=O)[O-])c(=O)n(CC)c2ccccc12 | / | -2% | 3 | -9 | -2 | -13%
COc1ccc(Cl)cc1NC(=O)CSC1=NN2CCCC(=O)N=C2S1 | / | ? | 6 | 19 | 5 | 12µM*
CCc1nn(CC(=O)NCCC(C)C)c(=O)c2cc3occc3n12 | -2% | -13% | / | / | -20 | ?
O=C(Nc1cccc2ccccc12)c1ccc(OC(=S)N2CCOCC2)cc1 | -9% | 23µM* | ? | 7 | -6 | 23µM*
CC1CCC(NC(=O)C2CCC(CNS(=O)(=O)c3cccc4cccnc34)CC2)CC1 (centres undefined) | -2% | ? | 6 | 37 | 4 | -14%
O=C(C1=C(O)C(=O)N(c2ncccn2)C1c1ccc(F)cc1)c1ccco1 (centres undefined) | 0% | 5% | 7 | 9 | 14 | 3%
Fc1ccc(CNc2nc(-c3ccco3)cc(C(F)(F)F)n2)cc1 | 25µM* | -24% | 13 | -2 | -4 | ?
CC(=O)OCCN(CCCn1c(-c2ccncc2)nc2ccccc21)c1nc(CN2CCCCC2)cs1 | -11% | -8% | -22 | 18 | -29 | 1%
COc1ccccc1CNC(=O)c1cc2c(s1)-c1ccccc1OC2 | 5% | ? | / | / | 2 | ?
Cc1ccc(S(=O)(=O)N(CC(=O)NCCc2ccc(Cl)cc2)c2ccccc2C)cc1 | -2% | 18µM* | / | / | -2 | 13µM*
CN(CC(=O)Nc1cccc(F)c1)C(=O)c1cccc(S(=O)(=O)N2CCN(Cc3ccccc3)CC2)c1 | 2% | 8.2µM* | 40 | 9 | -1 | 8.2µM*
COc1cc(C2CC(=O)N(CC(=O)Nc3ccccc3F)c3ccccc3S2)cc(OC)c1OC (centres undefined) | -2% | / | / | / | 2 | /
O=C(Nc1cc(S(=O)(=O)N2CCOCC2)ccc1N1CCOCC1)c1ccc(Cl)nc1 | 0% | ? | -13 | 66 | -13 | -21%
C=CCn1c(SCC(=O)Nc2cc(C)on2)nc2sc(C)c(C)c2c1=O | 1% | ? | 24 | -12 | 0 | 6.5µM*
CC(C)CC(=O)NCC(c1ccc2c(c1)OCO2)N1CCN(c2ccccc2)CC1 (centres undefined) | -1% | ? | / | / | -19 | ?
O=C(Nc1ccc2c(c1)OCCO2)c1cccc(Br)c1 | / | 7% | -14 | -54* | -6 | -23%
CCNc1ccc(-c2nc(-c3ccccn3)no2)cc1[N+](=O)[O-] | 1% | -5% | / | / | -19 | -5%
CN(C)c1ncnc2c1NC1=C(S2)C(=NCCCC(=O)O)CC(C)(C)C1 | 1% | 21µM* | ? | -10 | -3 | ?
Cc1ccc(NC(=O)CSc2nnnn2C)cc1S(=O)(=O)N1CCCCC1 | -6% | -11% | 0 | 0 | 1 | -18%
COc1ccccc1CN1CCCCCC1 | -10% | ? | -29 | -10 | -10 | 18µM*
COc1cc(OC)cc(-c2nc3nc(C)c(CCC(=O)Nc4ccc(C)cc4C)c(C)n3n2)c1 | -1% | 4% | / | / | -13 | -26%
CC1Cc2ccccc2N1C(=S)NC(=O)c1ccc(Cl)cc1Cl (centres undefined) | 2% | ? | 9 | 22 | 3 | 10µM*
CCCOc1ccc(C(=O)Nc2ccc(N3CCOCC3)cc2N2CCOCC2)cc1OCC | -3% | ? | 19 | -9 | 3 | 21µM*
Cn1ncc2c(N3CCN(c4ccccc4Cl)CC3)ncnc21 | -2% | ? | / | / | -7 | 21µM*
SMILES | ClpP mod | DT40 TDP1 CPT | D3 antag | IL1B secr inh | D3 ag | TDP1 cell noCPT
Cc1nn2c(=O)cc(COc3ccc(/C=C(\C#N)C(=O)Nc4ccccc4)cc3Cl)nc2s1 | 0% | -10% | / | / | -5 | 21µM*
O=C1[C@@H]2[C@H]3CC[C@H](C3)[C@@H]2C(=O)N1CCCCN1CCN(c2ncccn2)CC1 | / | 6% | / | / | -10 | -17%
CCOC(=O)c1cnc(SCC(=O)Nc2sc(C)c(C)c2C#N)nc1N | -2% | ? | -14 | 73 | -2 | ?
COC(=O)c1cccc(Nc2ncnc3sccc23)c1 | -4% | 21µM* | 19 | 23 | -9 | ?
COc1cc(C=O)ccc1O | / | 16% | / | / | 3 | 2%
Cc1cc(C)n(-c2ccc(C(=O)OCC(=O)NCc3ccc(F)cc3)cc2)n1 | -4% | 13% | -2 | 5 | 8 | -3%
COc1ccc(C(C)(O)c2nc(-c3cccs3)cs2)cc1 (centres undefined) | 1% | ? | 21 | 0 | 3 | ?
N#C/C(=C/c1ccc(O)cc1)C(=O)NCc1ccc(Cl)cc1 | / | 10% | -22 | -65* | -2 | -20%
CC1(C)N=C(N)N=C(N)N1c1ccc(Oc2ccc(Cl)cc2)c(Cl)c1 | / | 2.6µM* | ? | -86* | -12 | 1.5µM*
CC(=O)OC1CC2C(C)(C)C(=O)C3OC3[C@]2(C)C2CC[C@@]3(C)C(c4ccoc4)OC(=O)C4OC43[C@]12C (some centres undefined) | / | 7% | / | / | / | -12%
CN(Cc1ccccc1)C(=O)c1ccccc1C(=O)OCC(=O)N(Cc1ccccc1)C(C)(C)C | 0% | 23µM* | 1 | -50* | 1 | 15µM*
CCNc1oc(COc2cccc(C)c2)nc1C#N | 2% | ? | 19 | -6 | 4 | -28%
FC(F)(F)c1nc2nc(Cl)c(Cl)nc2[nH]1 | -3% | ? | -8 | 31 | -1 | 21µM*
CC(=O)N1c2ccccc2CC1C(=O)N1CCN(c2cccc(C)c2C)CC1 (centres undefined) | 3% | 23µM* | / | / | 1 | 15µM*
CC(NC(=O)Cc1cccs1)C(c1cccs1)N1CCN(c2ccccc2F)CC1 (centres undefined) | -3% | 18µM* | -10 | -3 | 0 | ?
CCCCCCCCNC(=O)/C(C#N)=C/c1ccccc1[N+](=O)[O-] | -5% | ? | 0 | ? | -6 | ?
